Measurements taken from ChEMBL document CHEMBL3988442, “University of Dundee, Small-Polar-MMV Screening Library” (2021).
Out of some 53,000 compounds screened, about 900 (1.7%) showed an effect of 50% or more. The list comes from a sample in which strong results are over-represented; it also holds similar structures and randomly drawn compounds.

Tested on: Mycobacterium tuberculosis
Assay: Cornell - Phenotypic assay to identify agents that inhibit growth of Mycobacterium tuberculosis
Format: functional
Design: scale not given: direction of the effect not stated beside the values
Details: 10 mM as filed; unlikely as a test dose

SMILES	Percent Effect
CC(C)c1nc(S(=O)(=O)N(C)c2ccc(F)cc2)c[nH]1	0.9821%
Cc1cc(N2CCCC(c3[nH]ncc3Cc3ccccc3)C2)nc(N)n1 (stereo not drawn)	13.81%
CCn1nc(C)c(CNC(=O)c2cn(CC3CCCO3)nn2)c1C (stereo not drawn)	-30.41%
CCc1c(O)nc(SCC(=O)N(CC)CC)n(C(C)CC)c1=O (stereo not drawn)	4.731%
COC(=O)c1cccn1C1CCN(C(=O)c2ccc(C)[nH]c2=O)CC1	-31.25%
COc1ccc(OC)c([C@@H]2N[C@H](c3nccs3)Cc3ccsc32)c1	46.52%
Cc1nn(C)cc1S(=O)(=O)N[C@@H]1CC[C@@H](n2ccnc2C)[C@@H]1O	-21.64%
Cc1cc(NC(=O)C2CCN(c3nnc(C)c(C)c3C#N)CC2)no1	-12.4%
COc1cc(N2C[C@H]3OCC[C@H]3[C@H](C(=O)N3CCCC3)C2)ncn1	-33.02%
CNc1nc2c(s1)C(c1ccccc1Cl)CC(=O)N2 (stereo not drawn)	45.9%
OCC1(CC2CCCCO2)CCN(c2cnc3ccccc3n2)CC1 (stereo not drawn)	107%
Cc1nc(NCc2cccc(F)c2)cc(C2CCNCC2)n1.Cl	-9.727%
CCN1CCC(CNCc2c[nH]nc2C(C)(C)C)C1.Cl (stereo not drawn)	10.08%
CCCc1ccc(CN2CCC3(CCC(=O)N(CCO)C3)CC2)o1	9.804%
Cc1cccc(CN2CCC3(CCN(c4ccccn4)C3)C2=O)c1.O=C(O)C(F)(F)F (stereo not drawn)	27.3%
Cc1cccc(CN2CC[C@@H]3[C@@H]2CCN3C(=O)Cc2cccs2)n1.O=C(O)C(F)(F)F.O=C(O)C(F)(F)F	14.31%
Cc1nc(-n2nc(C3CC3)cc2NC(=O)C(C)C)[nH]c(=O)c1C	77.31%
CC1CCN(c2ccnc3ccc(Br)cc23)CC1	84.63%
CCN1CCCN(S(=O)(=O)c2cnc3onc(C)c3c2)CC1	44.95%
CC(C)N(Cc1ccc(Cl)c(Cl)c1)C(=O)CCn1cncn1	29.65%
CCOc1cccc2c1OCC(C(=O)NS(=O)(=O)c1c(C)noc1C)=C2	106%
COc1ccccc1CN(CCCn1ccnc1)CC1CCOC1.O=C(O)CC(O)(CC(=O)O)C(=O)O (stereo not drawn)	1.044%
Cc1ncc2c(n1)C1(CCN(C(=O)C(C)C)CC1)OCC2.Cl	54.97%
O=C(CS(=O)(=O)Cc1cc(Cl)c2c(c1)OCO2)N1CCCCCC1	-3.371%
Cc1nn(CCCNC(=O)C2CCN(S(C)(=O)=O)CC2)c(Cl)c1Cl	51.75%

SMILES	Percent Effect
Nc1nccc(C2CN(Cc3ccc(-c4ccccc4C(=O)O)o3)C2)n1	40.18%
Cc1oncc1C(=O)N1CCC2(CC1)CC(N1CCOCC1)C2.O=C(O)C(F)(F)F	14.16%
CCc1nnc(CN(C)C(=O)C(CC)n2c(CC)nc3ccccc32)o1 (stereo not drawn)	5.212%
COc1ncc(CN2C[C@@H]3CC[C@@](O)(c4ccc(C)cn4)[C@@H]3C2)cn1.O=C(O)CC(O)(CC(=O)O)C(=O)O	-1.54%
Cc1nnc(C2CCN(C(=O)c3ccc(-n4cccc4)cc3)CC2)s1	34.12%
Cc1cnc(N2C[C@@H]3CN(C4CCOC4)CCC[C@]3(C(=O)O)C2)nc1.O=C(O)C(F)(F)F (stereo partly drawn)	13.6%
CCc1nnc(CN(C)C(=O)C2CC(=O)N(C3CC3)C2)o1 (stereo not drawn)	20.13%
Cc1cc(CN2CCCC2)cc(Oc2nc(C)cnc2C)c1	-0.05473%
CCc1nc(CN(C)Cc2ncc(-c3cccs3)o2)cs1	22.49%
CC(Cc1ccco1)NS(=O)(=O)N1CCCCCC1 (stereo not drawn)	68.78%
CC(SCC(=O)N(C)CC(=O)NC1CC1)c1cc(F)ccc1F (stereo not drawn)	-24.27%
CC(C)CNc1nc(C(=O)/N=c2\[nH]nc(C(C)(C)C)s2)cs1	4.379%
CCOCCCn1c(NC(=O)c2cnn(C)c2)nc2ccccc21	87.33%
Cc1cnn(CC2CN(CC(=O)N(C)Cc3cnn(C)c3)CCO2)c1 (stereo not drawn)	-28.01%
CCOc1c(Br)cc(C2C3=C(COC3=O)Nc3[nH]nc(C)c32)cc1OC (stereo not drawn)	33.99%
COc1cccc(Nc2nc(N3CCCC3)nc3c2CNCC3)c1.Cl	17.23%
COc1ccc(NC2CCCN(Cc3cnc(N(C)C)s3)C2)cc1OC (stereo not drawn)	55.76%
Cc1nccc(CN2Cc3nccn3CC2c2ccccc2)n1 (stereo not drawn)	-4.199%
Cc1cc(NC(=O)NCC(C)N2CCc3ccccc32)no1 (stereo not drawn)	26.44%
Cl.O=C(NCCO)c1sc2ncccc2c1C1CNCCO1 (stereo not drawn)	5.786%
CCCNC(=O)NC(=O)CNC(C)(C)c1ccc2c(c1)OCO2	0.4574%
COc1cccc(CCC(=O)Nc2ccn(C)n2)c1OC	-2.109%
Cc1nc2c(c(NCc3cc4ccccc4s3)n1)CCNCC2	31.59%
Cc1nc(C)n(CC2CN(Cc3cc(C#N)ccc3F)CCO2)n1 (stereo not drawn)	13.34%
CCOc1ccc(C(F)(F)F)cc1NC(=O)N1CCNC(=O)C1	13.57%

SMILES	Percent Effect
Cc1cnn(CC2CCCN2Cc2noc(-c3ccccc3)n2)c1 (stereo not drawn)	10.45%
Cc1cccc(S(=O)(=O)N2C[C@@H]3C[C@@H](c4nnc(C)[nH]4)O[C@@H]3C2)c1	-10.6%
O=C(COc1ccc2c(c1)CCC2)N1CCCC(n2cccn2)C1 (stereo not drawn)	-23.81%
CCCc1nnc(N2CCN(c3ccccc3OCC)CC2)o1	24.59%
CN(C)C(=O)c1cn2cc(-c3ccccc3Cl)n(CC3CC3)c(=O)c2n1	8.491%
Cc1cc(C[C@@H]2COC[C@H]2NCc2ccc(C)c(C)c2)on1.O=C(O)CC(O)(CC(=O)O)C(=O)O	-9.136%
OCCN1CCN(CC(O)c2ccc(C(F)(F)F)cc2)CC1 (stereo not drawn)	-26.61%
CCC(NC(=O)c1nn(C)cc1C(=O)O)c1ccc(C)cc1 (stereo not drawn)	2.527%
Cc1nc(-c2ccnn2C)cc(C2CCCN(S(C)(=O)=O)C2)n1 (stereo not drawn)	29.58%
O=c1oc2ccccc2n1CCN(CC1CCOC1)C1CC1 (stereo not drawn)	23.76%
Cc1nc(C)n(CC2CCCN(c3ncnc4ccccc34)C2)n1 (stereo not drawn)	-29.18%
Cc1nccn1Cc1nnc(C2CCCN(c3ncccn3)C2)n1C (stereo not drawn)	-33.54%
Cc1cs/c(=N/C(=O)c2csc(NCC(C)C)n2)[nH]1	104.8%
CCN(CC)C1CCN(C(=O)NCc2cccc(-n3ccnc3)c2)C1 (stereo not drawn)	34.25%
Cc1nc2ccc(C(=O)N3C[C@@H](O)[C@H](N4CCCC4)C3)cc2[nH]1	1.956%
Clc1cccc(-c2cccc(N3CCC(NC4CCOCC4)CC3)c2)c1	72.63%
Cc1occc1C(=O)N1CCCC(C2=Nc3ccccc3S(=O)(=O)N2)C1 (stereo not drawn)	60.62%
Cc1cc(O)cc(=O)n1CCCC(=O)Nc1n[nH]c2cccc(F)c12	103.9%
CCOc1ccc(C(C)Nc2ncnc3c2CCNC3)cc1OCC (stereo not drawn)	51.31%
Cc1cc(=O)[nH]c(-n2nc(C3CC3)cc2N)n1	39.12%
Cc1ccc(CSc2nc(N)cc(NCC(=O)N3CCNCC3)n2)cc1	-47.88%
Fc1cnc(N2CCC3(CC2)CC(OCc2cccnc2)CO3)nc1.O=C(O)C(F)(F)F.O=C(O)C(F)(F)F (stereo not drawn)	8.704%
O=C1CCC(=O)N1c1nn(Cc2ccccc2)cc1Cl	-38.92%
